From the supplement of paper PMC10981050
“And” between values parts separate entries of the source, which are not always exact repeats. Identical values can stand only once. Counter-ions that a name gives are not always drawn.

What was measured:
Assay in all cases: cell viability relative to vehicle control; higher = less cytotoxic
Conditions in all cases: 10 µM
K562 = test system: K562
Summary of the method: (§1)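 Four leukaemia lines, as CRISPR-edited mutant clones and isogenic wild-type clones, were tested against Selleck bioactive, kinase and epigenetic probe libraries after removal of identity-inconsistent compounds. Cells were exposed to a single 10 µM dose for 48 h, and CellTiter-Glo luminescence was then read. Viability was calculated relative to the on-plate vehicle control.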

MARIMO = test system: MARIMO
Summary of the method: as §1

MOLM14 = test system: MOLM14
Summary of the method: as §1

OCI-AML2 = test system: OCI-AML2
Summary of the method: as §1

| Compound | cell viability (K562; SRSF2 genotype: SRSF2 P95H/wt) | cell viability (K562; SRSF2 genotype: SRSF2 wt/wt) [%] | cell viability (MARIMO; SRSF2 genotype: SRSF2 P95H/wt) [%] | cell viability (MARIMO; SRSF2 genotype: SRSF2 wt/wt) [%] | cell viability (MOLM14; SRSF2 genotype: SRSF2 P95H/wt) [%] | cell viability (MOLM14; SRSF2 genotype: SRSF2 wt/wt) [%] | cell viability (OCI-AML2; SRSF2 genotype: P95H/wt) [%] | cell viability (OCI-AML2; SRSF2 genotype: wt/wt) [%] |
| --- | --- | --- | --- | --- | --- | --- | --- | --- |
| C=C[C@H]1CN2CC[C@H]1C[C@H]2[C@H](O)c1ccnc2ccccc12 [Cinchonidine] | 87.9% and 96.3% | 94.8 | 94.6 | 97.5 | 85.7 | 97.8 | 95.2 | 92.1 |
| C#C[C@]1(O)C=C[C@H]2[C@@H]3CCC4=CC(=O)CC[C@@H]4[C@H]3CC[C@@]21CC [Gestodene] | 94.9% and 97.5% | 95.4 | 90.9 | 97.2 | 94.2 | 97.1 | 99 | 94.8 |
| NC(=O)CN1CCCC1=O [Piracetam] | 96.1% and 103% | 98.7 | 102 | 102 | 99.6 | 105 | 103 | 112 |
| CN1CCc2cc3c(cc2C1C1OC(=O)c2c1ccc1c2OCO1)OCO3 (single isomer, unassigned; (+)) [(+)-Bicuculline] | 102% and 97.1% | 96.5 | 97.6 | 106 | 99.2 | 99.5 | 93.9 | 96.7 |
| CC1=C(O)C(=O)C=C2C1=CC=C1[C@@]2(C)CC[C@@]2(C)[C@@H]3C[C@](C)(C(=O)O)CC[C@]3(C)CC[C@]12C [Celastrol] | 0.95% and 0.55% | 0.65 | 0.44 | 0.52 | 0.47 | 0.51 | 0.35 | 0.44 |
| C[C@]12CC[C@H](O)CC1=CC[C@@H]1[C@@H]2CC[C@]2(C)C(=O)CC[C@@H]12 [Dehydroepiandrosterone (DHEA)] | 89.1% and 108% | 102 | 98.1 | 101 | 108 | 103 | 110 | 93.2 |
| O=C(O)C(=O)CBr [Bromopyruvic acid] | 99.8% and 89.6% | 90.3 | 90 | 97.8 | 91.6 | 94.7 | 94.7 | 93.9 |
| CN1C(=O)COc2c(C(=O)NC3CN4CCC3CC4)cc(Cl)cc21 (stereo not given) [Azasetron HCl] | 96.6% and 91.5% | 94.9 | 92.8 | 98.7 | 90.5 | 97.3 | 95.9 | 94.7 |
| CN1C(=O)CCS(=O)(=O)C1c1ccc(Cl)cc1 (stereo not given) [Chlormezanone (Trancopal)] | 102% and 101% | 93.5 | 97 | 96.7 | 93.1 | 97.2 | 94.1 | 95.6 |
| CC(=O)O[C@H]1C[C@H](O[C@H]2[C@@H](O)C[C@H](O[C@H]3[C@@H](O)C[C@H](O[C@H]4CC[C@@]5(C)[C@H](CC[C@@H]6[C@@H]5C[C@@H](O)[C@]5(C)[C@@H](C7=CC(=O)OC7)CC[C@]65O)C4)O[C@@H]3C)O[C@@H]2C)O[C@H](C)[C@H]1O[C@@H]1O[C@H](CO)[C@@H](O)[C@H](O)[C@H]1O [Lanatoside C] | 10.1% and 11.2% | 12.5 | 14.9 | 5.1 | 4.2 | 0.9 | 0.9 | 3.5 |
